Compounds with a hit are over-represented: about 3.5% of the library has one in this group of screens.
GPR151 ag: activators of human GPR151, primary screen, cell-based, PathHunter beta-arrestin, luminescence; PathHunter beta-arrestin GPR151 cells; 650,000 compounds, 1% hits; activation, % at 11.2 µM; G-protein coupled receptor 151 (Homo sapiens), Q8TDV0; in the data active = activation above about 4.9%
Target sequence (Q8TDV0 whole entry, looked up): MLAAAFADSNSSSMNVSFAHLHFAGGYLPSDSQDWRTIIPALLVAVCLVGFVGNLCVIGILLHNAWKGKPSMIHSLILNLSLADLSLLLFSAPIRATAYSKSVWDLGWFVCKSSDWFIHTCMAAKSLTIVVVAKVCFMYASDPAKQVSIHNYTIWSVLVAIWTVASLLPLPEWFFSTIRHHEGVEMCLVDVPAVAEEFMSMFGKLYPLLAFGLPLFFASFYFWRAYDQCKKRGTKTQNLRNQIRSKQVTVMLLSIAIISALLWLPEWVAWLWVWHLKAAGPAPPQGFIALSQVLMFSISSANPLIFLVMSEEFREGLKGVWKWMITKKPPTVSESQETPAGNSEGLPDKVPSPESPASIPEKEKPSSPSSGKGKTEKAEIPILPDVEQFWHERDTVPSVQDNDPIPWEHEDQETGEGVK
FBW7 act: FBW7 E3 ligase activators, primary screen, biochemical, AlphaScreen, human; F-box/WD repeat-containing protein 7 (Homo sapiens), Q969H0; AlphaScreen FBW7–phospho-cyclin E peptide binding, activator screen; normalized activity (activation), % at 26.1 µM; 650,000 compounds, 0.13% hits; AID 1259310, 2017; in the data active = normalized activity above about 1.9%;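 also: purified mutant Fbw7 with reduced substrate affinity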
TEAD-YAP block: TEAD-YAP interaction inhibition, primary screen, TEAD-YAP interaction inhibitor project, luminescence, HEK-TIYL cells. TEAD-Gal4/YAP UAS-luciferase luminescence. inhibition, % at 9.12 µM. 640,000 compounds, 1.4% hits. AID 1259422, 2018; in the data active = inhibition above about 32%
MITF inh: MITF inhibitors, primary screen, biochemical, AlphaScreen, human; AlphaScreen MITF homodimerization, bead proximity signal; inhibition, % at 2.6 µM; 650,000 compounds, 0.91% hits; in the data active = inhibition above about 50%
GPR151 confirm: GPR151 activators, triplicate retest, confirmation, cell-based, PathHunter beta-arrestin, luminescence | shares compounds with GPR151 ag | GPR151 PathHunter beta-arrestin cells, 90 min; % of EA-reagent control over plate median | activation, % at 11.2 µM | 6,700 tested, under 10 active | AID 1508609, 2020;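 active = mean percent activation across replicates above the confirmation screen cutoff of 4.91%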
GPR119 ag: GPR119 activators in beta-arrestin cells, counter-screen for GPR151 activator project, cell-based, PathHunter beta-arrestin, luminescence, triplicate; shares compounds with GPR151 ag; 90 min; 0 = compound-well median, 100 = enzyme-acceptor control; activation, % at 11.2 µM; 6,700 compounds, 0.3% hits; AID 1508611, 2020;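 active = mean percent activation in the counterscreen above 29.09%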;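 also: counterscreen on off-target GPR119 to flag nonselective hits from the GPR151 activator screen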
Large screens that a line does not name were inactive (follow-up assays come after a bar, where shown); ! = not active in a repeat.

COC(=O)CN1C(=O)S/C(=C/C=C/c2ccccc2[N+](=O)[O-])C1=O	none
O=C(CSc1nnc(-c2cccnc2)o1)Nc1nc(-c2ccccc2)cs1	GPR151 ag 7.5 | GPR151 confirm inactive | GPR119 ag inactive
CC(C)N(CCNc1nc(NCc2cccnc2)nc2nc[nH]c12)C(C)C	GPR151 ag 6.2 | GPR151 confirm inactive | GPR119 ag inactive
COc1cccc(-n2nc(C(=O)NCC3CCCO3)c3ccccc3c2=O)c1 (stereo not drawn)	none
CCc1nccn1S(=O)(=O)c1cc(Br)c(C)cc1OC	none
CCOC(=O)C1CCN(C(=O)/C=C/c2cccc([N+](=O)[O-])c2)CC1	GPR151 ag 6.6 | GPR151 confirm inactive | GPR119 ag inactive
COc1cccc(C(c2sc3nc(C)nn3c2O)N2CCC(C(N)=O)CC2)c1 (stereo not drawn)	none
C=CCn1c(SCC(=O)Nc2cccc(SC)c2)nnc1-c1ccccc1O	GPR151 ag 5.7 | GPR151 confirm inactive | GPR119 ag inactive
COC(=O)C(C)N1C(=O)S/C(=C/c2cccn2C)C1=O (stereo not drawn)	GPR151 ag 5.5 | GPR151 confirm inactive | GPR119 ag inactive
COC(=O)C1=C(C)NC(=S)NC1c1ccccc1OC (stereo not drawn)	GPR151 ag 5.6 | GPR151 confirm inactive | GPR119 ag inactive
C#CCN1C(=O)C(O)(CC(=O)c2cccc(Br)c2)c2ccccc21 (stereo not drawn)	none
COc1ccc(/C=N/N=c2\sc3ccccc3n2C)c(OC)c1	GPR151 ag 9.2 | GPR151 confirm inactive | GPR119 ag inactive
Cc1cccc(N(CC(=O)N2CCN(c3ccccc3)CC2)S(=O)(=O)c2ccccc2)c1	GPR151 ag 5.8 | GPR151 confirm inactive | GPR119 ag inactive
O=C1N=C(N2CCOCC2)S/C1=C\c1cccc2ccccc12	GPR151 ag 6.1 | GPR151 confirm inactive | GPR119 ag inactive
CCN(CC)C(=O)c1sc(NC(=O)/C=C/C(=O)O)c(C(=O)OC(C)C)c1C	none
Cc1nc2cnc(-c3cccnc3)cn2c1NC(=O)c1ccco1	none
COc1ccc(NC(=O)CSc2nnc(CNC(=O)c3ccc(S(=O)(=O)N4CCOCC4)cc3)n2-c2cccc(C)c2)cc1	none
CSc1cccc(NC(=O)N2CCN(c3ccc(C)nn3)CC2)c1	GPR151 ag 5.6 | GPR151 confirm inactive | GPR119 ag inactive
CC(C)NCC(O)COc1cccc2ccccc12 (stereo not drawn)	GPR151 ag 5.5! | GPR151 confirm inactive | GPR119 ag inactive
CCOC(=O)c1c(C)c(C(=O)Nc2ccc(C(=O)OC)cc2)c(C)n1CC	none
Cc1ccc(NC(=O)C(=O)NCCN2CCNCC2)cc1	none
CCOC(=O)c1sc(/N=C/N(C)C)c(C(=O)OCC)c1C	GPR151 ag 11 | GPR151 confirm inactive | GPR119 ag inactive
O=C(c1ccc2ccccc2n1)N1CCOCC1	GPR151 ag 5.4 | GPR151 confirm inactive | GPR119 ag inactive
COC(=O)CN(c1cc(C)ccc1OC)S(C)(=O)=O	none
COc1cccc2cc(C(=O)Nc3ccc(NC(C)=O)cc3)c(=O)oc12	none
COc1ccc(-c2cc(C(=O)N3C(C)CCCC3C)[nH]n2)cc1 (stereo not drawn)	none
O=C(Nc1cccc2ccccc12)c1ccccc1I	none
O=C(c1nc2sccn2c1CNCC(c1cccnc1)N1CCOCC1)N1CCCC1 (stereo not drawn)	GPR151 ag 9.8 | GPR151 confirm inactive | GPR119 ag inactive
COCC1CCCCN1Cc1c(C(=O)N2CCCN(C)CC2)nc2sccn12 (stereo not drawn)	GPR151 ag 15 | GPR151 confirm inactive | GPR119 ag inactive
C=CCN1C(=O)C(CC(=O)Nc2cccc(C(C)=O)c2)SC1=Nc1ccc(OC)cc1 (stereo not drawn)	GPR151 ag 5.7 | GPR151 confirm inactive | GPR119 ag inactive
COC(=O)C1=C(C)OC(N)=C(C#N)C1c1ccccc1C(F)(F)F (stereo not drawn)	none
O=C1/C(=c2\sc3nc4ccccc4n3c2=O)c2ccccc2N1Cc1ccccc1	GPR151 ag 7.2 | GPR151 confirm inactive | GPR119 ag inactive
Cc1cc(Cl)ccc1OC(C)C(=O)NCc1ccco1 (stereo not drawn)	GPR151 ag 6.9 | GPR151 confirm inactive | GPR119 ag inactive
Cc1ccccc1-c1nnc(SCC(=O)N2CCOCC2)o1	none
Cc1c(C(=O)CSc2ccc(F)cc2F)sc2ncnn12	GPR151 ag 5.9 | GPR151 confirm inactive | GPR119 ag inactive
CCCCCCc1cc(O)c2c(C)cc(=O)oc2c1	GPR151 ag 7.0 | GPR151 confirm inactive | GPR119 ag inactive
C=CCNC(=O)C1CCN(C(=O)NCc2ccccc2)CC1	GPR151 ag 10.0 | GPR151 confirm inactive | GPR119 ag inactive
CC1(CCc2ccccc2)NC(=O)NC1=O (stereo not drawn)	GPR151 ag 8.6 | GPR151 confirm inactive | GPR119 ag inactive
COc1cc(CNc2ccc3ncc(-c4cccnc4)n3n2)cc(OC)c1OC	GPR151 ag 7.8 | GPR151 confirm inactive | GPR119 ag inactive
COc1cc(CN2CCC(C(=O)N3CCCC(C)C3)CC2)ccc1O (stereo not drawn)	none
CCCn1nnc(NC(=O)C(C)Oc2ccc(Cl)cc2Cl)n1 (stereo not drawn)	GPR151 ag 4.9 | GPR151 confirm inactive | GPR119 ag inactive
CCOC(=O)C(C)NC(=O)CCc1nnc2ccc(N3CCC(C)CC3)nn12 (stereo not drawn)	GPR151 ag 5.4 | GPR151 confirm inactive | GPR119 ag inactive
Cc1ccc(-n2nc3c(c2NC(=O)c2cccc(F)c2)CS(=O)C3)c(C)c1 (stereo not drawn)	GPR151 ag 5.9 | GPR151 confirm inactive | GPR119 ag inactive
COC(=O)c1ccc[n+](CC(=O)c2ccc(Br)cc2)c1	GPR151 ag 6.2 | GPR151 confirm inactive | GPR119 ag inactive
Cc1cc(OCC(N)=O)c(C)cc1Br	none
CCCOc1ccc(OCC(=O)c2[nH]c(C)c(C(C)=O)c2C)cc1	none
CCc1cccc(OCC(=O)Nc2cccc(C(=O)NCC(C)C)c2)c1	none
CCC(C(=O)NCc1ccccc1OC)n1c2ccccc2c2nc(=O)cc(C)n21 (stereo not drawn)	none
CCCCNc1nc2ccccc2c2nc(-c3ccncc3)nn12	none
CCOC(=O)c1c(C)n(-c2ccccc2)c2ccc(OC(=O)c3ccc(S(=O)(=O)N4CCCCC4)cc3)cc12	none
COc1ccc(OC)c(CN2CCN(C(=O)c3cc(OC)c(OC)c(OC)c3)CC2)c1	none
CC1CCN(c2nc3c(c(=O)[nH]2)CN(Cc2ccc(F)c(F)c2)CC3)CC1	none

Screens: PubChem BioAssay, The Scripps Research Institute Molecular Screening Center
